hDAT+cocaine: changed hDAT dopamine uptake under cocaine IC80, either direction, primary screen, cocaine antagonist project, cell-based, LLC-PK1 hDAT, [14C]-dopamine uptake, MLSMR. Sodium-dependent dopamine transporter (Homo sapiens), Q01959. LLC-PK1 hDAT cells, [14C]-dopamine uptake with cocaine IC80; actives deviate in either direction. B-score at 10 µM. 110,000 compounds, 1.3% hits. AID 449768, 2010;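 active = Z score or B-score, a plate-position-corrected score, falls beyond the plate's 99.7% confidence bounds, in either direction; inactive = both scores lie inside the 99.7% bounds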;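 also: scored against the spread of the other compound wells on the same plate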
Target sequence (Q01959 whole entry, looked up): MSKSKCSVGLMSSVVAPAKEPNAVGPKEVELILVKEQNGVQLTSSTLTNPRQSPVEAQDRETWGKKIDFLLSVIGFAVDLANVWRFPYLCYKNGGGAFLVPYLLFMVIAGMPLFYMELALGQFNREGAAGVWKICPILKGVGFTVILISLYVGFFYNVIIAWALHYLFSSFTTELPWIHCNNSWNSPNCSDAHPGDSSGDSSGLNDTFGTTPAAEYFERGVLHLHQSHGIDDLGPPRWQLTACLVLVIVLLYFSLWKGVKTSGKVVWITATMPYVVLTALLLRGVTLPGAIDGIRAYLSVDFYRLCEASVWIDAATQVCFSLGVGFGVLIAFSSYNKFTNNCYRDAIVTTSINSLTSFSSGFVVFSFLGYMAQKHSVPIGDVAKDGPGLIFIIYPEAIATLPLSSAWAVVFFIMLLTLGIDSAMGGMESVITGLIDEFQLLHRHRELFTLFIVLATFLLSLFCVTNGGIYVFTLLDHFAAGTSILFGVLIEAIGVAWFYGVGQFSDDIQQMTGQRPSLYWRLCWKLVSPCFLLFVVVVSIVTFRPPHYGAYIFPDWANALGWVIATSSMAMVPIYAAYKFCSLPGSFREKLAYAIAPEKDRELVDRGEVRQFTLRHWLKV
CYP2C9 inh: blockers of cytochrome P450 2C9 activity – biochemical, luminescence, ADME assay, primary screen | P11712 | CYP2C9 Supersomes, luciferin-H conversion | inhibition, % at 5 µM | 96,000 compounds, 20% hits | AID 777, 2007;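 active = blocking of liver enzyme CYP2C9 beyond about 50% at 5 µM, limit read from the data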
CYP2C19 inhib: blockers of cytochrome P450 2C19 activity – biochemical, luminescence, ADME assay, primary screen; P33261; inhibition, % at 5 µM; 96,000 compounds, 21% hits; CYP2C19 Supersomes, luciferin-H EGE luminescence, 30 min;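 active = CYP2C19 inhibition above a set limit at 5 µM in the primary screen, cut at about 50% in these data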;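 also: plate controls were negative control wells for no effect and 2.5 mM tranylcypromine positive control for full effect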
CYP2C19 activ: human CYP2C19 activators, primary screen, biochemical, luminescence; Cytochrome P450 2C19 (Homo sapiens), P33261; recombinant CYP2C19, luciferin-H EGE luminescence; stronger effect = higher value; 0 = fully inhibited enzyme, 1 = untreated enzyme; activation factor at 5 µM; 96,000 tested, under 10 active;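 active = activation factor of at least 2 at 5 µM in the primary screen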;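 also: 0 = wells with 2.5 mM tranylcypromine and 1 = vehicle-only wells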
D1 mod: D1 CRE-luciferase signal change, two-sided – cell-based, HEK293 D1, dopamine EC30, D1 allosteric modulator project, primary screen. D(1A) dopamine receptor (Homo sapiens), P21728. dopamine EC30 potentiation; actives deviate in either direction. B-score at 10 µM. 58,000 compounds, 5.9% hits. AID 641, 2007;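 active = luminescence count or its row- and column-corrected plate score outside the 99.7% band of the plate's sample wells, on either side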
CYP2C9 activ: human CYP2C9 activators, primary screen, biochemical, luminescence. 96,000 compounds, 1.4% hits. recombinant CYP2C9, luciferin-H conversion; stronger effect = higher value; factor 1 = untreated enzyme, 0 = blocked. AID 1024, 2008. activation factor at 5 µM;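 active = activation factor of 2 or more for CYP2C9 at a 5 µM dose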;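 also: 0 = sulfaphenazole-blocked wells and 1 = vehicle-only wells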
An asterisk follows results filed as active; nt = no result given. Most compounds without a hit are left out; they make up all but 28% or so of the library.

SMILES | hDAT+cocaine | CYP2C9 inh | CYP2C19 inhib | CYP2C19 activ | D1 mod | CYP2C9 activ
O=C(c1ccccc1NS(=O)(=O)c1ccc(Br)s1)N1CCCC1 | -0.73 | 8 | 69* | 0.3 | -1.2 | 0.9
COc1ccccc1N1CCN(C(=O)CSc2nc(C)c(Cc3ccccc3)c(=O)[nH]2)CC1 | 1.3 | 26 | 23 | 0.8 | 3 | 0.7
CCOC(=O)CC(=O)CSc1nc2c(cc1C#N)CCC2 | 0.093 | 19 | 7 | 0.9 | nt | 0.8
CCOC(=O)C1CCN(CC(=O)N2C(C)CCCC2C)CC1 (stereo not drawn) | -0.36 | 9 | 63* | 0.4 | -1 | 0.9
CCOC(=O)c1c(-c2cccs2)csc1NC(=O)CN1CC(C)OC(C)C1 (stereo not drawn) | 2.2 | 69* | 32 | 0.7 | 0.054 | 0.3
CCC(C)(C)n1nnnc1C(c1cc(OC)ccc1OC)N1CCC(C(N)=O)CC1 (stereo not drawn) | -0.16 | nt | nt | nt | nt | nt
COc1ccc(-c2nc(CS(=O)CC(=O)NCc3ccco3)c(C)o2)cc1OC (stereo not drawn) | 1.8 | 24 | 13 | 0.9 | -0.066 | 0.8
c1ccc(-c2noc(-c3cccnc3)n2)cc1 | -0.62 | 4 | 13 | 0.9 | -0.78 | 1
O=C(Nc1ccccc1-c1ccccc1)C1CCCN(c2ncccn2)C1 (stereo not drawn) | -0.98 | 51* | 73* | 0.3 | -0.3 | 0.5
CC(=O)c1c(C)n(-c2ccccc2)c2ccc(OCC(O)CN3CCOCC3)cc12 (stereo not drawn) | 0.17 | 68* | 77* | 0.2 | 0.75 | 0.3
CCCn1c(N)c(C(=O)COC(=O)c2c(C)noc2C)c(=O)n(C)c1=O | 1.2 | 51* | 14 | 0.9 | -0.21 | 0.5
COC(=O)CCC(=O)Nc1ccc(OC)cc1 | -0.055 | 1 | -6 | 1.1 | -1.2 | 1
O=c1c(/C=C(\O)c2ccccc2)nc2ccccc2n1-c1ccccc1 | 0.39 | 34 | 46 | 0.5 | nt | 0.7
O=C(C1CCCN(S(=O)(=O)c2cccnc2)C1)N1CCN(c2ccccn2)CC1 (stereo not drawn) | 1.4 | 63* | 9 | 0.9 | 0.034 | 0.4
COc1ccc2cc(C3(C)NC(=O)N(CC(=O)NCCC4=CCCCC4)C3=O)ccc2c1 (stereo not drawn) | 0.56 | 31 | 12 | 0.9 | nt | 0.7
CC(C)OC(=O)c1ccc(NC(=O)c2ccco2)cc1 | 1.3 | 45 | 57* | 0.4 | nt | 0.5
Cc1cc(C)nc(NC(=O)c2ccc(OC(C)C)cc2)n1 | -0.18 | -6 | 17 | 0.8 | -0.14 | 1.1
COC(=O)c1ccc(NC(=O)CSCC(=O)OCC(=O)c2ccc(Br)cc2)cc1 | 0.041 | 28 | 20 | 0.8 | nt | 0.7
Cc1ccc(S(=O)(=O)NCCN(CCNS(=O)(=O)c2ccc(C)cc2)S(C)(=O)=O)cc1 | 0.53 | 38 | 35 | 0.7 | -5.3* | 0.6
CN1/C(=C\C(=O)c2ccco2)C(C)(C)c2ccccc21 | -0.00047 | 56* | 25 | 0.8 | -0.7 | 0.4
CCCCn1c(SCC(=O)NCc2ccco2)nc2cc(S(N)(=O)=O)ccc21 | -0.52 | 68* | 56* | 0.4 | nt | 0.3
COc1ccc(CN2CCC(C(=O)NCCc3ccc(OC)c(OC)c3)CC2)c(OC)c1 | -0.031 | 13 | 6 | 0.9 | nt | 0.9
N#C/C(=C\c1ccccc1)C(=O)NC(=O)Oc1ccccc1 | 0.0031 | 82* | 4 | 1 | nt | 0.2
CC(C)C[C@H](NC(=O)c1nc[nH]c1C(=O)N(C)Cc1ccccc1)C(=O)OC(C)(C)C | -0.57 | nt | nt | nt | nt | nt
Cc1ccc(S(=O)(=O)N2CCOCC2)cc1C(=O)N1C(=O)c2cccc(N)c2C1=O | -6.5* | 2 | 17 | 0.8 | 0.52 | 1
CC1(C)C=C(c2ccc(O)cc2)CC(C)(C)N1 | -0.34 | 2 | 0 | 1 | 0.33 | 1
Nc1nc(-c2ccccc2)cc(C(F)(F)F)n1 | 0.083 | 14 | 47 | 0.5 | 27* | 0.9
CC(c1ccco1)N(C(=O)C12CC3CC(CC(C)(C3)C1)C2)c1ccccn1 (stereo not drawn) | -0.24 | 23 | 42 | 0.6 | nt | 0.8

From PubChem
